Source: PubChem BioAssay (Broad Institute)
Only some compounds are listed: those with a hit (about 4.1% of all), similar ones and a draw of the others.
PglD inh: PglD (C. jejuni) enzyme inhibition; AID 602405; actives 0.098% (n = 360,000); inhibition, % at 12.5 µM; purified PglD enzyme, DTNB colorimetric CoA detection; in the data active = inhibition above about 16%, passing the limit was not always enough; inconclusive = no clear call, values can overlap the other calls
Casp6 inh: inhibitors of human caspase-6; P55212; purified caspase-6, Z-VEID-R110 cleavage fluorescence; inhibition, % at 12.5 µM; actives 0.53% (n = 350,000);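 active = mean inhibition across replicates at least about 35%, with every replicate also reaching that limit, limit read from the data; inconclusive = only one of the two criteria met; inactive = neither criterion met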
NSD2 inh: inhibitors of human histone methyltransferase NSD2; O96028; NSD2 peptide methylation, AlphaScreen, 120 min; inhibition, % at 12.5 µM; actives 0.54% (n = 310,000); AID 743445; in the data active = inhibition above about 50%
CFTR F508del cor: correctors of CFTR F508del function in bronchial epithelial cells. CFBE cells, YFP halide quenching; stimulated with forskolin plus potentiator P3; % fluorescence drop versus neutral controls. activity (quench increase), % at 7.58 µM. actives 0.36% (n = 350,000). AID 720511;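 active = mean added fluorescence quench of at least 8% versus neutral control, with both replicates also reaching 8%; inconclusive = only one of the mean or replicate conditions met; inactive = mean below 8% and not both replicates reaching 8%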;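 also: cells transiently co-express mutant CFTR-F508del with the halide-sensitive YFP; corrector assay measuring rescue of mutant channel to the surface after 24 h compound exposure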
HIV Env fusion: HIV envelope-mediated fusion inhibition | actives 1.1% (n = 360,000) | AID 651610 | HeLa-JRFL Env/CEM21 cell fusion, luciferase | inhibition, % at 12.3 µM;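 active = mean replicate inhibition score of at least 50 and every replicate individually at or above 50; inconclusive = only one of the two criteria met; inactive = mean below 50 and not all replicates reaching 50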
ALR inh: blocks human ALR sulfhydryl oxidase activity; P55789; purified ALR, DTT oxidation, H2O2 HRP-luminol luminescence; inhibition, % (no concentration beside the values); actives 3.8% (n = 290,000);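 active = mean replicate inhibition above about 79%, with every replicate also reaching it, limit read from the data; inconclusive = only one of the two criteria met; inactive = mean below limit and not every replicate reaching it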
Target sequence (P55789 whole entry, looked up): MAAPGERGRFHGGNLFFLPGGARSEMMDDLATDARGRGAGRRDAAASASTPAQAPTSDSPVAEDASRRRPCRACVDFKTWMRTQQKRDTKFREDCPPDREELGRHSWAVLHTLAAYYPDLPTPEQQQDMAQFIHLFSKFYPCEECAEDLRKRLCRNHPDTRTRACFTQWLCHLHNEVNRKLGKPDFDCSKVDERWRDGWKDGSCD
Numbers stand for hits; – = inactive; ? = inconclusive; · = not tested or not shown.

SMILES	PglD inh	Casp6 inh	NSD2 inh	CFTR F508del cor	HIV Env fusion	ALR inh
COc1ccc(-c2cn3c(C)c(C(=O)Nc4ccncc4)sc3n2)cc1	–	–	·	–	–	–
O=C(C[C@H]1CC[C@H](NC(=O)c2ccccc2)[C@@H](CO)O1)NCc1ccc(Oc2ccccc2)cc1	–	–	·	–	–	·
C[C@@H]1CN([C@H](C)CO)C(=O)c2c(c3ccccc3n2C)-c2ccccc2CO[C@H]1CN(C)C(=O)[C@H](C)c1ccccc1	·	–	·	–	·	·
CC[C@@]1(C(=O)OC)N[C@H](CN(C)C(=O)Nc2ccc(OC)cc2)[C@@H]2C(=O)N(Cc3ccccc3)C(=O)[C@@H]21	–	–	·	–	70	–
O=C(Cc1ccccc1)N[C@H]1C=C[C@@H](CC(=O)N2CCOCC2)O[C@@H]1CO	–	–	·	–	–	·
CCC(=O)N1[C@H](CO)[C@@H](c2ccccc2)C12CN(Cc1cccnc1)C2	·	–	·	–	·	·
COc1ccc(CNc2ccc(Br)cc2)cc1	·	–	–	–	–	98
C/C=C/c1ccc([C@@H]2[C@H](CO)N(C(=O)NCCC)[C@H]2CNC(=O)C2CCC2)cc1	–	·	·	–	·	·
COc1ccccc1NCCC(=O)OCC(=O)Nc1ccccc1F	–	–	–	–	–	99.2
Nc1nc(-c2ccc3c(c2)CCCC3)cs1	–	·	–	·	·	98.5
O=[N+]([O-])c1ccc(O)c(C=Nc2cccc3ccccc23)c1	–	–	–	–	–	–
COc1cc(/C=N/NC(=O)c2nc(C)cc(C)n2)ccc1O	·	·	–	·	·	99
COc1ccc(C=NNC(=O)c2cc(C)oc2C)cc1O	–	–	–	–	–	99
COc1cccc(-c2nc(CS(=O)(=O)CC(=O)NC3CCCCC3C)c(C)o2)c1 (stereo not given)	–	–	–	–	–	93.1
OCn1ncn(-c2ccccc2)c1=S	–	·	–	·	·	92
CCC(c1nnc(SCC(=O)Nc2ccc(C(=O)Nc3ccccc3OC)cc2)o1)N(C)C (stereo not given)	–	·	–	·	·	99
CCC1CCc2sc(C(=O)NNC(=O)c3ccncc3)cc2C1 (stereo not given)	·	59	–	–	–	–
COc1cc(/C=C2\SC(N)=NC2=O)cc(OC)c1	–	–	–	–	58.8	–
Cc1ccccc1CSCc1ccc(C(=O)NCCCN2CCOCC2)o1	–	–	–	–	–	98
CCOC(=O)N/N=C/c1ccc(N2CCOCC2)s1	–	·	–	·	–	98.6
O=C(O)CCc1nnc(SCC(=O)Nc2ccc(Cl)c(C(F)(F)F)c2)[nH]c1=O	·	–	–	–	–	–
O=C(O)c1cc(-c2ccc(/C=N/Nc3ccc(Cl)cc3)o2)ccc1Cl	–	·	–	·	·	?
Cc1cccc(NC(=O)C(=O)N/N=C/c2ccncc2)c1	·	–	–	–	–	–
O=C(/C=C/c1cccs1)N1CCN(c2ccc(O)cc2)CC1	·	62	–	–	–	99
O=C(N/N=C/c1ccc(O)cc1)c1cc(C23CC4CC(CC(C4)C2)C3)[nH]n1	·	–	–	–	–	91
SMILES	PglD inh	Casp6 inh	NSD2 inh	CFTR F508del cor	HIV Env fusion	ALR inh
O=C(C[C@H]1CC[C@@H](NS(=O)(=O)c2ccccc2)[C@@H](CO)O1)NCc1ccccc1F	–	–	·	–	–	·
C[C@H](O)C#Cc1cnc2c(c1)C(=O)N([C@@H](C)CO)C[C@@H](C)[C@H](CN(C)C(=O)c1ccc(F)cc1)O2	–	–	·	–	–	·
CCc1nc2c(OCc3ccc(F)cc3)cccn2c1N(C)C(=O)c1ccco1	–	·	–	–	–	·
CCOC(=O)N1CCC(NC(=O)c2cc(-c3ccc(F)cc3)[nH]c2C)CC1	–	·	–	·	–	98.2
O=S(=O)(N/N=C\c1ccc2c(c1)OCO2)c1ccc(Cl)cc1	–	·	–	·	–	–
C[C@H]1CCCCO[C@H](CN(C)C(=O)Nc2ccc(F)cc2)[C@@H](C)CN([C@@H](C)CO)C(=O)c2cc(NC(=O)Cc3ccccc3)ccc2O1	–	43	·	–	–	·
COc1ccc(NC2CCCN(C(=O)c3csc(C(C)C)n3)C2)cc1 (stereo not given)	–	–	–	–	–	99
CC(=O)N[C@H]1C[C@@H]2O[C@@H](CO)CC[C@@H]2O[C@@H]1CCc1ccc(-c2ccc(F)cc2)cc1	·	–	·	–	·	·
Cc1ccc(-c2nc(CSCC(=O)NCc3cccnc3)c(C)o2)cc1	–	·	–	·	58.1	98.6
COc1ccc(NC2CCCN(C(=O)C3=NN(C)C(=O)CC3)C2)cc1OC (stereo not given)	–	–	–	–	–	98
CCOc1ccc(NC(=O)Nc2ccc3c(c2)nnn3C)cc1	–	–	–	–	·	99
OC[C@H]1[C@@H](c2ccc(-c3ccccc3F)cc2)[C@@H]2CN(Cc3cccnc3)CCCCN12	–	–	·	–	·	·
Cc1ccc(-c2csc(N3CCC(C(N)=O)CC3)n2)cc1	–	–	·	–	–	–
